# In the supplement of paper PMC9694430:
# “And” between values parts separate entries of the source, which are not always exact repeats. Identical values can stand only once. Counter-ions that a name gives are not always drawn.
# Tested on: T1, LOC_OS01G52050-cb004
# T1 sequence (whole entry): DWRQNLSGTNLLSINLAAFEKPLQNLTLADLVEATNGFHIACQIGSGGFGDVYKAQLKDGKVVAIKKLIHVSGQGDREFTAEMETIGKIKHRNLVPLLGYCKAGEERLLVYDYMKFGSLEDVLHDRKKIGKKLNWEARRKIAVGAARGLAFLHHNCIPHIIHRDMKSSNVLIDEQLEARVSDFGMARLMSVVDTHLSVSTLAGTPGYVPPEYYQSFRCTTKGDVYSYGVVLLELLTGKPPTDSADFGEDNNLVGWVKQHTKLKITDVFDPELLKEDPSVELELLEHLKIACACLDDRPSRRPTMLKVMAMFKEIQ
# Assay: thermal shift delta Tm vs DMSO control; higher = stronger stabilization (binding)
# Conditions: 12.5 µM; protein concentration 2 µM
# In short: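 Heating from 25°C to 95°C at 0.05°C/s, fluorescence was recorded for 19.5 μl wells of 2 μM E. coli-expressed, purified rice kinase domain in 100 mM potassium phosphate pH 7.5, 150 mM NaCl, 10% glycerol and 5 × SYPRO Orange with compound in DMSO. Boltzmann fits gave melting temperatures for this differential scanning fluorimetry assay. The shift reported is the mean of three replicates against the DMSO-only protein.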
# 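Further: purified Escherichia coli-expressed rice kinase domain construct.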
row,SMILES,thermal shift delta Tm
1,C[C@H](CN(C)C)Oc1nc(Nc2cc3cccc(Cl)c3cn2)cnc1C#N,1.79 °C
2,CN1c2ccccc2C(=O)Nc2cnc(Nc3ccc(N4CCC(O)CC4)cc3)nc21,0.63 °C
3,CCNc1nc(Nc2cc(F)c(C(=O)N3CCOCC3)cc2OC)ncc1C(F)(F)F,-0.2 °C
4,COc1cc2ncnc(Nc3ccc(Oc4ccccc4)cc3C)c2cc1OC,2.07 °C
5,O=C1NC(=O)/C(=C/c2cccc(C(F)(F)F)c2)S1,0.12 °C
6,COc1ccc(C(=O)Nc2sc3c(c2C(N)=O)CCCC3)cc1OC,1.28 °C
7,C#Cc1cccc(Nc2ncnc3cc(OCCOC)c(OCCO)cc23)c1,1.63 °C
8,FC(F)(F)c1ccc(/C=C/c2nc(COc3ccc(CCCCn4ccnn4)cc3)co2)cc1 [Mubritinib (TAK 165)],0.24 °C
9,CNC(=O)Nc1ccc(-c2nc(N3CC4CCC(C3)O4)c3cnn(C4CCC5(CC4)OCCO5)c3n2)cc1,0.38 °C
10,CC(C)(C)NS(=O)(=O)c1cncc(-c2cc(F)c3nc(N)nn3c2)c1,0.57 °C
11,C[C@@H]1CN(CC(=O)Nc2ccc3c(c2)Cc2cccc(-c4cc(=O)cc(N5CCOCC5)o4)c2S3)C[C@H](C)O1,0.42 °C
12,COCCOc1ccc2c(c1)ncn2-c1ccc2cccc(N3CCC(N)CC3)c2n1,10.9 °C
13,Cc1ccc(NC(=O)c2ccc(CN3CCN(C)CC3)cc2)cc1Nc1nc(-c2cccnc2)cs1 [Masitinib (AB1010)],-0.18 °C
14,Cn1cc(-c2cnn3c(N)c(Br)c([C@@H]4CCCNC4)nc23)cn1,0.71 °C
15,COc1ccc(-c2cc3c(C)nc(N)nc3n([C@H]3CC[C@H](OCCO)CC3)c2=O)cn1,0.16 °C
16,Cc1ccc(S(=O)(=O)/C=C/C#N)cc1,-1.44 °C
17,"CCCS(=O)(=O)Nc1ccc(F)c(C(=O)c2c[nH]c3ncc(-c4ccc(Cl)cc4)cc23)c1F [Vemurafenib (PLX4032, RG7204)]",11.1 °C
18,C[C@@H](N)c1ccc(C(=O)Nc2ccnc3[nH]ccc23)cc1,1.35 °C
19,O=C(NC1CCNCC1)c1n[nH]cc1NC(=O)c1c(Cl)cccc1Cl,-0.1 °C and 0.56 °C

row,SMILES,thermal shift delta Tm
1,NCC(=O)Nc1ccc(-n2nc(C(F)(F)F)cc2-c2ccc3c(ccc4ccccc43)c2)cc1,2.4 °C
2,CCn1c(-c2nonc2N)nc2cnc(Oc3cccc(NC(=O)c4ccc(OCCN5CCOCC5)cc4)c3)cc21,0.93 °C
3,COc1cc2c3cc1Oc1c(OC)c(OC)cc4c1[C@@H](Cc1ccc(O)c(c1)Oc1ccc(cc1)C[C@@H]3N(C)CC2)N(C)CC4 [Berbamine (dihydrochloride)],0.22 °C
4,COc1cc2ncc(-c3ccccc3)nc2cc1OC [Tyrphostin AG 1296],1.69 °C
5,C[C@H]1CNCCCN1S(=O)(=O)c1cccc2cncc(F)c12 [Ripasudil (K-115) hydrochloride dihydrate],0.63 °C
6,N#Cc1c(NC(=O)c2cccc3ccccc23)sc2c1CCCC2 [JNK Inhibitor IX],-0.13 °C
7,CC(C)N(CCC(=O)c1ccc2ccccc2c1)Cc1ccccc1,-7.43 °C
8,COC(=O)c1ccc2c(c1)NC(=O)/C2=C(\Nc1ccc(N(C)C(=O)CN2CCN(C)CC2)cc1)c1ccccc1 [Nintedanib (BIBF 1120)],1.07 °C
9,Nc1ccc(-c2ccc3ncc4ccc(=O)n(-c5cccc(C(F)(F)F)c5)c4c3c2)cn1 [Torin 2],0.7 °C
10,COc1ccc2c(Oc3ccc(NC(=O)c4c(C)n(CC(C)(C)O)n(-c5ccccc5)c4=O)nc3)ccnc2c1,1.2 °C
11,COc1ncc(-c2ccc3nccc(-c4ccnnc4)c3c2)cc1NS(=O)(=O)c1ccc(F)cc1F,1.09 °C
12,Cc1c[nH]c(/C=C2\C(=O)Nc3ccccc32)c1CCC(=O)O,1.77 °C
13,Cc1cc(Nc2cc(Cl)nc(Oc3ccc([N+](=O)[O-])cc3)n2)n[nH]1 [Autophinib],5.57 °C
14,O=C(c1ccc(/C=C/c2n[nH]c3ccccc23)cc1)N1CCNCC1,7.26 °C
15,COc1ccc(CNC(=O)Nc2ncc([N+](=O)[O-])s2)cc1,0.42 °C
16,Cc1cc2c(F)c(Oc3ncnn4cc(OC[C@@H](C)O)c(C)c34)ccc2[nH]1,0.2 °C
17,C=CC(=O)Nc1cccc(Oc2nc(Nc3ccc(N4CCN(C)CC4)cc3)nc3ccsc23)c1,1.94 °C
18,O=c1cc(N2CCOCC2)oc2c(-c3ccc4c(c3)OCCO4)csc12,4.58 °C
19,c1nc2c(NC3CCCCC3)nc(Nc3ccc(N4CCOCC4)cc3)nc2[nH]1 [Reversine],5.54 °C
